# Legend:
# Experiment in all cases: PBM binding z-score (relative to random genomic background probes); higher = stronger binding; sequences stand for … in GC…GCGATTGACAGCGTAGAATGAAGG
# [1] = test system: FXR:RXRa (NR concentration 270 nM, RXRa partner concentration 90 nM)
# Summary of the method: (§1)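 Each nuclear receptor dimer, without ligand, was incubated for 1 h on custom Agilent 4×180K protein-binding microarrays. Binding was detected with antibodies against each partner (one per run), and scanned fluorescence was regression-normalized. The binding z-scores are referenced to random human genomic background probes.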
# [2] = test system: LXRa:RXRa (NR concentration 270 nM, RXRa partner concentration 90 nM)
# Summary of the method: as §1
# [3] = test system: LXRa homodimer (NR concentration 270 nM)
# Summary of the method: as §1
# [4] = test system: LXRb:RXRa (NR concentration 270 nM, RXRa partner concentration 90 nM)
# Summary of the method: as §1
# [5] = test system: LXRb homodimer (NR concentration 270 nM)
# Summary of the method: as §1
# [6] = test system: PPARa:RXRa (NR concentration 270 nM, RXRa partner concentration 90 nM)
# Summary of the method: as §1
# [7] = test system: PPARg:RXRa (NR concentration 180 nM, RXRa partner concentration 90 nM)
# Summary of the method: as §1
# [8] = test system: PPARg:RXRa 270nM:90nM, anti-RXR (NR concentration 270 nM, RXRa partner concentration 90 nM)
# Summary of the method: as §1
# [9] = test system: PPARg:RXRa 30nM:10nM, anti-RXR (NR concentration 30 nM, RXRa partner concentration 10 nM)
# Summary of the method: as §1
# [10] = test system: PPARg:RXRa 90nM:30nM, anti-RXR (NR concentration 90 nM, RXRa partner concentration 30 nM)
# Summary of the method: as §1
# [11] = test system: PPARg:RXRa DBDmut IVT, anti-RXR (DBD mutation: RXRa K156A/R161A, NR concentration 270 nM, RXRa partner concentration 90 nM)
# Summary of the method: as §1
# [12] = test system: PPARg:RXRa IVT, anti-PPARg (NR concentration 270 nM, RXRa partner concentration 90 nM)
# Summary of the method: as §1
# [13] = test system: PPARg DBDmut:RXRa IVT, anti-PPARg (DBD mutation: PPARg1 K132A/R137A, NR concentration 270 nM, RXRa partner concentration 90 nM)
# Summary of the method: as §1
# [14] = test system: PPARg DBDmut IVT, anti-PPARg (DBD mutation: PPARg1 K132A/R137A, NR concentration 270 nM)
# Summary of the method: as §1
# [15] = test system: PPARg homodimer (NR concentration 180 nM)
# Summary of the method: as §1
# [16] = test system: PXR:RXRa (NR concentration 270 nM, RXRa partner concentration 90 nM)
# Summary of the method: as §1
# [17] = test system: PXR homodimer (NR concentration 270 nM)
# Summary of the method: as §1
# [18] = test system: RARa:RXR (NR concentration 270 nM, RXRa partner concentration 90 nM)
# Summary of the method: as §1
# [19] = test system: RARa homodimer (NR concentration 270 nM)
# Summary of the method: as §1
# [20] = test system: RARb:RXRa (NR concentration 270 nM, RXRa partner concentration 90 nM)
# Summary of the method: as §1
Sequence,PBM binding z-score [1],PBM binding z-score [2],PBM binding z-score [3],PBM binding z-score [4],PBM binding z-score [5],PBM binding z-score [6],PBM binding z-score [7],PBM binding z-score [8],PBM binding z-score [9],PBM binding z-score [10],PBM binding z-score [11],PBM binding z-score [12],PBM binding z-score [13],PBM binding z-score [14],PBM binding z-score [15],PBM binding z-score [16],PBM binding z-score [17],PBM binding z-score [18],PBM binding z-score [19],PBM binding z-score [20]
CCGACTGGGGGAGAAAGGTTACCATACCATCCGG,1.31,1.61,0.182,2.9,4.09,3.66,3.97,6.01,4.46,6.42,1.08,2.68,1.16,2.68,1.76,2,0.501,2.74,0.727,1.68
CCTACTGGGCCATTCATAGGTCATTGATCATATG,0.867,2.17,3.55,2,-0.0981,2.64,1.49,1.93,0.277,1.06,4.46,3.82,0.954,-0.204,1.33,1.8,0.411,2.11,0.376,1.88
AGAATGAGGTTAAGATCAGTGAAACAGAATACAT,2.32,3.08,0.0147,1.91,-0.196,3.6,2.38,2.25,1.23,1.78,2.35,2.8,1.66,0.567,0.498,1,-0.347,1.84,-0.219,1.74
TCTATTAGTTGAAGGGCAACGGACGAGTCCGTTT,0.568,0.993,0.2,1.07,0.679,1.06,0.0889,2.19,3.6,2.89,2.22,0.812,0.14,0.912,0.894,0.785,1.18,0.778,0.625,1.76
TCTAGCAGGCCCGAGGGTCACTCAAGAGGTACGG,0.726,0.983,-0.649,1.04,-1.35,1.96,0.501,1.33,1.57,1.42,0.262,-0.284,-0.445,-0.801,0.169,1.35,-0.577,2.07,-0.992,1.94
GCCAGTTGGTCAGTAAAAGGTCACACACCGGTCG,3.07,4.03,4.4,3.89,-0.0245,4.36,2.75,4.34,1.84,3.62,0.399,2.44,0.21,0.231,3.78,5.1,1.14,5.76,1.88,4.14
TCATATAGGTAAATGTGAAAGTCGAACGATATGA,0.203,0.245,-0.116,0.343,-0.015,0.983,1.44,2.01,3.79,2.88,3.33,2.26,1.69,1.36,0.31,0.168,-0.0723,0.602,0.286,0.153
CAAACTAGGTCACGAAAGGTCAATGTCGAATGAC,7.08,7.86,6.57,7.03,1.87,6.73,10.3,8.29,6.83,8.33,8.46,9.35,5.05,3.62,4.79,6.78,1.92,7.1,1.91,5.86
TCGAGTAGGTTATCAATGGGGCATTCAGCTTTCT,0.264,1.14,-0.501,1.05,-0.428,0.979,-0.105,0.76,1.03,0.852,3.08,1.84,-0.103,-0.254,-0.00524,0.223,-0.333,0.202,-0.0483,0.739
ACTTACGGATCAACGAGGTTATAGCACGCGTATA,0.716,0.914,0.686,1.25,0.594,1.47,0.98,0.564,0.453,0.486,0.402,0.468,0.823,0.952,0.607,1.41,0.695,1.5,1.25,0.645
TCGAGTAGGTTACCACTGGGGCATTCAGCTTTCT,-0.222,0.889,-0.872,0.314,-0.76,1.04,0.354,1.12,0.971,0.965,3.33,3.37,0.26,0.143,-0.498,-0.159,-1.14,0.0985,-0.786,0.833
TCATAGAGGTAAAAGGTGAAAGTCGGTGTGGTAA,1.97,1.96,-0.0856,2.03,-0.828,4.69,6.33,6.66,5.72,7.33,2.72,3.24,0.0344,-0.0644,0.851,2.07,-0.248,3.86,0.918,2.07
AGAATGAGGTTACCAAAGATCAGGAAAACGCTTG,1.7,6.01,-0.322,3.66,-0.00832,3.51,2.7,2.54,0.962,2.01,4.01,3.35,0.931,0.626,0.925,1.57,-0.0296,2.1,0.339,1.95
ACTATTAGTTGAGACGAGGGCACCCGATAGGTTG,0.0849,0.0854,-0.0764,0.0614,0.318,0.202,0.813,0.197,0.108,0.163,-0.207,0.476,0.77,0.797,-0.607,1.33,0.328,1.2,0.511,0.966
TCATATAGGTACATGCTAGGTGAAAGTCCGATCT,0.846,1.11,0.242,0.622,0.134,1.15,0.699,2.04,3.56,2.99,2.58,1.73,0.847,1.54,0.444,0.528,0.248,0.868,0.997,0.432
ACTATTAGTTGAGACGAGGGCAAACGATAGGTTG,0.392,0.212,0.35,0.169,0.32,0.382,0.773,0.206,0.117,0.161,0.0525,0.456,1.03,1.15,0.189,1.83,0.478,0.637,0.392,0.841
AGTCAAAGTTCAAGACGAGGTAACGTAAAGCACG,6.21,5.72,2.72,3.19,0.519,4.72,6.2,6.17,3.81,5.35,0.127,2.85,1.37,1.3,3.22,4.49,2.5,4.02,1.38,4.84
TAGCCTAGGTCAGATGGGGCCAGTATACGCTATA,2.75,1.56,-0.0271,1.38,-0.069,1.78,0.972,1.14,0.184,0.725,1.03,1.7,-0.854,-0.361,0.556,3.45,-0.272,1.24,-0.56,3.42
ACTAGTTGATCAGCTGAGGTCACACACAATTCGG,3.31,2.93,1.91,3.51,0.605,3.89,1.6,2.33,0.574,1.42,0.672,2.14,0.806,1.68,2.57,4.97,2.19,4.95,0.417,3.22
ATCTCTAGGTAAGACTCAGTTCAGTGGAGAACGC,0.367,0.505,0.914,0.328,0.692,0.228,0.00731,0.28,0.129,0.315,1.76,1.05,0.655,0.595,1.2,1.32,1.24,0.355,0.601,0.727
GCGACTGGGGCATCAGCAGGTTACGATAACTTAA,-0.306,-0.214,-0.449,0.641,-0.638,1.38,1.05,0.876,-0.247,0.263,3.75,3.19,-0.586,-0.712,0.335,0.0357,-0.369,0.42,-0.452,0.866
TCTATTAGTCGAAGGGCAACCGACGAGTCCGTTT,0.678,0.643,0.0615,0.638,0.475,0.751,0.274,2.2,3.57,2.77,2.28,0.642,0.468,0.866,0.702,0.597,0.535,0.379,0.63,1.36
CGTCAAAGTTCAAGGTAGCGTAACAGAAAGCAGC,5.54,5.8,2.95,3.18,0.738,4.56,3.8,5.04,2.26,3.89,0.367,1.36,-0.0381,0.0782,3.03,3.84,2.73,3.35,0.828,5.01
CCTACTGGGCCTCGAAAGGTCATTGATTCAGTGA,3.05,3.94,4.13,3.74,0.187,4.05,1.44,2.98,0.556,1.97,2.57,3.15,-1.13,-0.00532,2.06,4.88,1.11,4.9,0.198,3.66
CCTGCAAGGTCAATGGTCAGCTAAAGCAGCTCGC,6.55,4.95,0.264,3.63,0.38,5.21,4.22,4.88,1.21,3.68,2.93,2.76,-0.252,-1.15,2.72,3.78,0.469,4.56,0.759,5.01
CAAACTAGGTCACGAAAGGTCAAGGTCGAATGAC,7.28,7.82,6.86,6.75,1.7,6.43,10.6,8.38,7.12,8.5,8.73,9.06,5.16,2.59,5.42,6.88,3.03,7.71,3.81,5.62
TTACCAAGGTGAAGGTCGGTGATCCCTCTGTAGA,0.881,0.952,-0.494,0.467,-0.916,2.14,2.65,3.05,1.65,2.96,1.69,2.91,-0.0946,-0.454,0.55,0.481,-0.271,1.28,0.175,1.96
ACTATTAGTTGAGACGTGGGCAACCGATAGGTTG,-0.344,-0.403,-0.444,-0.738,0.00492,-1.07,0.429,-0.3,-0.0556,-0.44,-0.218,-0.152,0.175,0.352,-0.426,-0.64,-0.53,-0.914,-0.357,-0.226
CCGACTGGGGCAGAAAGGTTTCCATACCATCCGG,-0.743,-0.804,-0.629,-1.01,-1.31,-0.642,0.629,0.229,-0.72,-0.258,1.64,0.908,-1.84,-1.79,-0.677,-0.755,-0.948,-0.82,-1.09,0.352

# — the supplement of paper PMC6555819
